One assay relates to CRL-7250. The assay can be described thus: Cytotoxic Profiling of Annotated Libraries Using Quantitative High-Throughput Screening (AID 1296008). Also: nearly all actives have a fitted effect of over 60% in size. The settings on record: Five cell lines viability, CellTiter-Glo ATP luminescence, 48-72 h; max response: stronger effect = lower value. The essentials:
(§1)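 Cells exposed to compounds for 48 or 72 hr at 37 degrees Celsius. Viability read as ATP-coupled luminescence with CellTiter-Glo after 10 min at room temperature.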

Another assay has as its system HEK293. Described as above. The conditions noted are these: Five cell lines viability, CellTiter-Glo ATP luminescence, 48-72 h; max response: stronger effect = lower value. In outline:
as §1
(In general: ATP-based viability assays read luminescence as a measure of living cells.)

Values joined by “and” are separate entries in the source; they are usually repeats but may differ in a detail not shown here. Equal values may be shown once. Inconclusive results are not listed. Values without a mark were called inactive. Active and inactive are the calls of the source. Calls follow the shape of the dose curve; as a rule, active = well fitted inhibition curve with a large enough effect; inconclusive = small, poorly fitted or top-dose-only effect; inactive = flat fitted curve, though single readings scatter.
% is scaled to controls: 0 for no effect and ±100 for the full control effect; potency is read from the fitted curve at half-maximal effect.

As to `COc1c(OCCCN2CCOCC2)ccc2c3n(c(=NC(=O)c4cnc(N)nc4)nc12)CCN3`, the Potency was 2.29 µM (active) in the assay with CRL-7250; 363 nM (active) and 42.2 nM (active) in the assay on HEK293.

In the case of `CC1(C)OC2=C(C(=O)c3ccccc3C2=O)[C@H](NCc2ccccc2)[C@H]1O`, the Potency in the assay on CRL-7250 is 16.6 µM (active); in the assay on HEK293 it was 8.33 µM (active).

For `Nc1nc(Nc2ccc(S(N)(=O)=O)cc2)nn1C(=O)c1c(F)cccc1F`, the Potency was 18.7 µM (active) with CRL-7250; 5.9 µM (active) and 2.59 µM (active) with HEK293.

With `COCCOc1ccc2c(c1)ncn2-c1ccc2cccc(N3CCC(N)CC3)c2n1`, the Potency was 4.69 µM (active) and 8.2 µM (active) in the assay with CRL-7250; 11.8 µM (active) in the assay with HEK293.

Take `Nc1ccc(C(=O)c2cc3c(ccc4ccccc43)[nH]2)cc1`: the max response in the assay with CRL-7250 is -31%. For the same compound, the Potency in the assay with HEK293 was 2.96 µM (active).

On to `N#Cc1c(O)c2c(-c3ccc(-c4ccccc4O)cc3)csc2[nH]c1=O`, for which the max response in the assay on CRL-7250 is -0.58% and 1.34%; in the assay on HEK293, 3.13% and -14.8%.

For `NCC(=O)Nc1ccc(-n2nc(C(F)(F)F)cc2-c2ccc3c(ccc4ccccc43)c2)cc1`, the max response with CRL-7250 is -6.6%. In the assay on HEK293, the Potency was 166 nM (active) and 1.46 µM (active).

As for `CC(C)c1ccc(Cn2ccc3c4c(N)nc(NC5CC5)nc4ccc32)cc1`, the Potency in the assay with CRL-7250 was 3.32 µM (active); in the assay on HEK293, 1.18 µM (active).

For `O=C(O)C1(Cc2cccc(Nc3nccs3)n2)CCC(Oc2cccc(Cl)c2F)CC1` (stereo not drawn), the max response in the assay on CRL-7250 is -5.96% and -3.26%. Further, the Potency in the assay on HEK293 is 2.64 µM (active) and 1.3 µM (active).
